Six1-Eya2 inh – qHTS Assay for Inhibitors of the Six1/Eya2 Interaction; Homeobox protein SIX1 (Homo sapiens) + Protein phosphatase EYA2 (Homo sapiens), …; AlphaScreen GST-Six1/His-Eya2 binding, biochemical; hits give low values; activity change, % (no concentration beside the values); 0.56% of 360,000 active; AID 651725, 2012; in the data active = activity change below about -65%; inconclusive = mostly about -30% to -63%; also: % is scaled to controls: 0 for no effect and ±100 for the full control effect
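AlphaScreen luminescence read after one hour at 37 °C in darkness. Pin-transferred compounds met GST-Six1 and His-Eya2 protein (5X stock 250 nM/500 nM) plus glutathione donor and Ni-chelate acceptor beads (5X, 50 ug/mL).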
HP1b chromo inh – HTS for Inhibitors of HP1-beta Chromodomain Interactions with Methylated Histone Tails | Chromobox protein homolog 1 (Homo sapiens), P83916 | AlphaScreen HP1-beta / biotin-H3K9me3 peptide binding | Potency, µM (series often up to 114 µM), inactives show at the highest dose activity change, negative = inhibition, actives largely listed as inhibitors | 0.56% of 390,000 active | AID 540317, 2011; also: potency is read from the fitted curve at half-maximal effect; nearly all actives have a fitted effect of over 70% in size
Target sequence (P83916 whole entry, looked up): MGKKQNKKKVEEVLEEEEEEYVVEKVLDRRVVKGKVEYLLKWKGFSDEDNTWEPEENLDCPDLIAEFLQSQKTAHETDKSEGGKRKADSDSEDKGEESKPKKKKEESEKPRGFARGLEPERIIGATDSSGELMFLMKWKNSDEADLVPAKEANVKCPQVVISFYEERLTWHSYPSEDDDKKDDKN
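HP1-beta protein (50 nM final) preincubated 30 min at room temperature with biotinylated H3(1-18)K9me3 peptide (50 nM) in PBS pH 7.4, 0.01% Tween-20, then compound added for 30 min. AlphaScreen streptavidin donor/nickel chelate acceptor beads (10 ug/mL final), 30 min dark, luminescence read.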
JMJD2A Tudor inh – qHTS Assay for Inhibitors of JMJD2A-Tudor Domain; Potency, µM (series often up to 114 µM), for inactives: at the top dose activity change, negative = inhibition, usual class: inhibitors; Lysine-specific demethylase 4A (Homo sapiens), O75164; AID 504339, 2011; 4.4% of 390,000 active; AlphaScreen JMJD2A-Tudor / H3K4me3 peptide binding; also: potency is read from the fitted curve at half-maximal effect; % is scaled to controls: 0 for no effect and ±100 for the full control effect; nearly all actives have a fitted effect of over 50% in size
CtBP-E1A inh – qHTS Assay for Inhibitors of the CtBP/E1A Interaction; CtBP / adenovirus E1A interaction (AlphaScreen); AlphaScreen GST-E1A/His-CtBP binding, 1536-well; hits give low values; activity change, % (concentration not given with the values); 0.49% of 340,000 active; AID 651724, 2012; in the data active = activity change below about -65%; inconclusive = mostly about -30% to -63%; also: % is scaled to controls: 0 for no effect and ±100 for the full control effect
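Protein mix (5X: 125 nM each GST-E1A, His-CtBP) was incubated with pinned compound 2 h at 37 deg C in dark, in 50 mM Tris pH 8.0 buffer with 300 mM NaCl. Glutathione donor and nickel acceptor beads followed; AlphaScreen signal read after 1 h.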
G9a block – qHTS Assay for Inhibitors of Histone Lysine Methyltransferase G9a; Histone-lysine N-methyltransferase EHMT2 (Homo sapiens), Q96KQ7; 8.8% of 350,000 active; AID 504332, 2011; Potency, µM (doses to about 102 µM), inactives show top-dose activity, negative = inhibition, usual class: inhibitors; G9a H3K9 monomethylation, AlphaScreen, 2 h; also: potency is read from the fitted curve at half-maximal effect; % is scaled to controls: 0 for no effect and ±100 for the full control effect; nearly all actives have a fitted effect of over 75% in size
Target sequence (Q96KQ7 913-1193 limits assumed): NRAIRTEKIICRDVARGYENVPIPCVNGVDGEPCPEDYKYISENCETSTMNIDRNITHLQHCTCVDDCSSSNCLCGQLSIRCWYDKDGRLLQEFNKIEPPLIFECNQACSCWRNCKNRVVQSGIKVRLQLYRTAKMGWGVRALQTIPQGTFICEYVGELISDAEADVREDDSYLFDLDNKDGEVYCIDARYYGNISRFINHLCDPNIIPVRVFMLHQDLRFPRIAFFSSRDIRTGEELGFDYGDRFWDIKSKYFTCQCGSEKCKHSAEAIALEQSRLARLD
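Quantitative HTS format: methyltransferase activity on a biotin-tagged H3K9 peptide is measured by AlphaScreen, using a rabbit anti-monomethyl-H3K9 antibody with streptavidin donor and anti-IgG acceptor beads. Final levels are 20 nM enzyme, 500 nM peptide, 20 uM SAM; 2 h RT.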
BAZ2B inh – qHTS Assay for Inhibitors of BAZ2B; Potency, µM (doses to about 114 µM), without a hit: at the highest dose activity change, negative = inhibition, usual class: inhibitors; AID 504333, 2011; 4.4% of 360,000 active; AlphaScreen BAZ2B-H3K14Ac peptide displacement; Bromodomain adjacent to zinc finger domain protein 2B (Homo sapiens), Q9UIF8; also: potency is read from the fitted curve at half-maximal effect; % is scaled to controls: 0 for no effect and ±100 for the full control effect; nearly all actives have a fitted effect of over 60% in size
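Compounds, titrated to a top concentration of 110 uM, were incubated 30 min at room temperature with preformed BAZ2B/acetyl-K14 H3 peptide complex (50 nM each). Proximity signal was measured by AlphaScreen after 20 min with beads.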
An asterisk follows results filed as active; u = inconclusive; x = no result shown; ! = repeats disagree; [ ] = remark or other dose. This is a sample that favours compounds with a hit; in the whole collection about 10% have one here. Unless noted, calls follow the shape of the dose curve; as a rule, active = well fitted inhibition curve with a large enough effect; inconclusive = small, poorly fitted or top-dose-only effect; inactive = no such curve, though single readings can be large or run the other way.

SMILES | Six1-Eya2 inh | HP1b chromo inh | JMJD2A Tudor inh | CtBP-E1A inh | G9a block | BAZ2B inh
Nc1cc(S(=O)(=O)Nc2ccccc2Cl)ccc1N1CCCCC1 | -10 | u | u | -23 | x | x
Cc1cc(Br)c2c(c1)=C(c1sc(N3CCCCCC3)nc1O)C(=O)N=2 | 0 | 35% | -18% | -1 | 7%[59 µM] | 7%
COCCCNc1nc2c(c(=O)[nH]c(=O)n2C)n1CC(O)COc1ccc(Cl)cc1 (centres undefined) | x | 19% | -11% | x | -8%[59 µM] | 0%
COc1cccc(-c2cc3nc(NCCN4CCCC4)n(C)c(=O)c3s2)c1 | 1 | x | x | -23 | x | x
CCN(CC)C(=O)CSc1nc(-c2ccccc2)cc(-c2ccc(OC)cc2)c1C#N | x | 20% | 3% | x | -40%[59 µM] | 1%
CCCCCC(O)(CCN1CCCCC1)c1ccc(OCC)cc1 (centres undefined) | 7 | 9% | 40µM* | 19 | 15%[59 µM] | -16%
O=C1c2ccccc2C(=O)N1c1cccc2ccncc12 | x | x | -22% | x | x | x
Cc1cc(OC(C)C(=O)N(Cc2ccc(N(C)C)cc2)Cc2ccco2)ccc1Cl (centres undefined) | x | -27% | 14µM* | x | 13µM* | 13µM*
Cc1c(-c2cc(Br)ccc2O)nc2cc3c(cc2c1C)OCO3 | 1 | 25% | -33% | -6 | 45µM* | -20%
O=c1cc(CSc2ccc(Cl)cc2)nc(-c2ccccc2)[nH]1 | 9 | 9%[57 µM] | -16% | 1 | 4% | -2%
Cc1cc(C)cc(-n2cc[nH]c2=S)c1 | -3 | -4% | 7.9µM* | -12 | 0.79µM* | -26%
CCC1=[N+](CC(=O)c2ccc(C)cc2)CCn2c(C)ccc21 | 15 | 9% | -18% | 4 | u | -35%
COCCN(C(=O)CSc1nc(N)cc(=O)[nH]1)c1c(N)n(Cc2ccccc2)c(=O)[nH]c1=O | 1 | 14% | -11% | 6 | 50µM* | 9%
COc1ccc(/C=N/Nc2cc(C)nc(-n3nc(C)cc3C)n2)c(OC)c1 | -76* | -7% | u | -73* | 40%[59 µM] | -32%
COc1ccc(C2Nc3ccc(NC(C)=O)cc3C(=O)N2Cc2cccc(Cl)c2)cc1COc1ccc(NC(C)=O)cc1 (centres undefined) | x | 12% | u | x | x | x
O=C(/C=C/c1ccccc1)Oc1cccc2cccnc12 | -73* | 58% | -3% | x | x | 45µM*
Cc1ccc(CN2CCN(C3CCN(C(=O)c4ccc(C)cc4)CC3)C(=O)C2=O)cc1 | x | 10% | -15% | x | 0%[59 µM] | 0%
CCCn1cc(S(=O)(=O)c2cc(C)ccc2C)c(=O)c2cc(F)c(N3CCN(CC)CC3)cc21 | x | 39% | -20% | x | -31%[59 µM] | 0%
Nc1c(C(=O)NCc2ccco2)sc2nc3c(cc12)C(=O)CCC3 | -20 | -3% | 56µM* | -18 | u | u
C=CCOn1c(=O)c(-c2ccc(OC)c(OC)c2)[n+]([O-])c2ccccc21 | -5 | -23% | 89µM* | -5 | 8.9µM* | -38%
NC(=O)COC(=O)CSc1ccc2ccccc2c1 | 3 | 35% | -19% | 5 | 4% | -14%
Cn1nnnc1SCC(=O)c1ccc(Br)s1 | 5 | 39% | -16% | 2 | x | 0%
N#CC(C#N)=C(N)/C(C#N)=C/c1ccc2[nH]ccc2c1 | x | x | x | x | 5%[59 µM] | x
CC(NC(=O)/C(C#N)=C1\N=C(NC(=O)c2cccs2)c2ccccc21)c1ccccc1 (centres undefined) | -23 | -16% | -36% | -24 | u | u
O=C(CN1CCC(NC(=O)C2CCCCC2)CC1)Nc1ccccc1 | 7 | -27%[57 µM] | 0.89µM* | 1 | x | x
SMILES | Six1-Eya2 inh | HP1b chromo inh | JMJD2A Tudor inh | CtBP-E1A inh | G9a block | BAZ2B inh
CCOc1ccc(NC(=O)CN(C)C(=O)C2CC(=O)N(c3ccc4c(c3)OCCO4)C2)cc1OCC (centres undefined) | -1 | 8% | -16% | -5 | -4% | -4%
Cc1cc(C2=NNC(=NC3CCCCC3)SC2)c(C)n1-c1c(C)n(C)n(-c2ccccc2)c1=O | -2 | 0% | -36% | x | -25%[59 µM] | u
O=C(c1ccc(Cl)cc1)N1CCC(c2nc3ccccc3o2)CC1 | x | 7% | -12% | x | -5%[59 µM] | -36%
COc1ccc(-c2cc(C(=O)N(C)CCc3ccc(OC)c(OC)c3)c3ccccc3n2)cc1 | -7 | 20% | -13% | -10 | x | -10%
CCN(Cc1ccccc1)C(=O)C1CCC(CNc2c(N3CCOCC3)c(=O)c2=O)CC1 (centres undefined) | -9 | 26% | -17% | -8 | u | 8%
Cc1ccc(CNn2cn[nH]c2=S)cc1 | 3 | 38% | 8.9µM* | x | x | x
CCc1ccc(NC(=O)Cn2c(=O)c3cc(Cl)ccc3n3nncc23)cc1 | x | 42% | -23% | x | 46%[59 µM] | 1%
CCNCCNC(=O)c1c(O)c2ccccc2n(CC)c1=O | -4 | 19% | -25% | -2 | 11µM* | -6%
Cc1ccc(C(=O)O)cc1NCc1ccncc1 | -20 | 29% | -13% | -3 | x | -4%
CN(CCO)c1nc(-c2cccs2)nc2ccccc12 | x | 29% | -18% | x | x | x
O=C(O)CSc1cc(NS(=O)(=O)c2ccc(Cl)cc2)c2ccccc2c1O | -27 | 20µM* | 25µM* | u | 4µM* | 50µM*
S=c1[nH]nc2sc3ccccc3n12 | -6 | -31% | 1.1µM* | -3 | x | x
Cc1ccc(S(=O)(=O)NNC(=O)c2ccccc2O)cc1 | 13 | 4% | 3.2µM* | -3 | -9%[59 µM] | 1%
Cc1cccc(NC(=O)CN2C(=O)N/C(=C/c3cc(C)n(C)c3C)C2=O)c1 | 0 | 18% | -28% | -2 | 56µM* | u
CCN(Cc1ccccc1)C(=O)C1CCN(Cc2ccc(SC)cc2)CC1 | 7 | u | 20µM* | 13 | 0% | -22%
COc1cnc(-c2ccccn2)nc1Sc1ccc(F)cc1 | u | 13% | u | -72* | -3% | 28µM*
CCc1ccc(NC(=O)c2cc(-c3ccc(OC)cc3)on2)cc1 | 4 | 25% | -22% | 6 | -11% | 56µM*
O=C(O)c1nccnc1C(=O)N1CCN(c2ccccc2)CC1 | 9 | 24% | u | 1 | u | 56µM*
